Results published in PubChem BioAssay (Tox21).
Inconclusive results are not listed. The source made the active and inactive calls. Calls come from the whole dose curve.

What was measured:
[1] = target: Acetylcholinesterase (Homo sapiens) (UniProt P22303); test: Acetylcholinesterase (AChE) small molecule antagonists: colormetric cell-based qHTS assay (AID 1347395); conditions: SH-SY5Y cells AChE activity, colorimetric (Ellman); series mostly up to 115 µM; note: nearly all actives have a fitted effect of over 30% in size
Chain of Acetylcholinesterase (Homo sapiens) (P22303 whole entry, looked up): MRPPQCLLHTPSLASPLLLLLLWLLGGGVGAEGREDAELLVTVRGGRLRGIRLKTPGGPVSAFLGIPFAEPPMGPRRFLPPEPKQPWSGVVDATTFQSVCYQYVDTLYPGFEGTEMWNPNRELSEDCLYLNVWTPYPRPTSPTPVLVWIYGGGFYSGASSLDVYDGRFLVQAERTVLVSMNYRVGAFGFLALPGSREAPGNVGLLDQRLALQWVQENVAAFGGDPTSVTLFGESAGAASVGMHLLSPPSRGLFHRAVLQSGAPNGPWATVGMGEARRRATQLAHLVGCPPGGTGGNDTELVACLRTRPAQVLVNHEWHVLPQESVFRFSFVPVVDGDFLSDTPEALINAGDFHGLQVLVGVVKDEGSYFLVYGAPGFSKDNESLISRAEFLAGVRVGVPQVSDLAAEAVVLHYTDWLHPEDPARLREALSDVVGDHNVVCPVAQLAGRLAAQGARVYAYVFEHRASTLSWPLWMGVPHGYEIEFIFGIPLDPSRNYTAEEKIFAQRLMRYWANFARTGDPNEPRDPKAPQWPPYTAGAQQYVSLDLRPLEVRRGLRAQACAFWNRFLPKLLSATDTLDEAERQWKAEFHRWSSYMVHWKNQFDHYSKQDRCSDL
How it was run: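 SH-SY5Y cells; cpd 30 min 37 C; + DTNB/acetylthiocholine, 90 min 37 C; colorimetric thiocholine read; qHTS.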

[2] = target: Acetylcholinesterase (Homo sapiens) (UniProt P22303); test: Acetylcholinesterase (AChE) small molecule antagonists: enzyme-based qHTS assay (AID 1347397); conditions: Potency: AChE enzyme activity inhibition; outcome: AChE enzyme activity inhibition; series mostly up to 115 µM; note: nearly all actives have a fitted effect of over 55% in size
How it was run: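 Enzyme inhibition was scored from DTNB-detected thiocholine formed by recombinant human AChE acting on acetylthiocholine. The 30 min compound preincubation and 10 min substrate reaction were both run at room temperature, with DMSO as vehicle control.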

[3] = target: Acetylcholinesterase (Homo sapiens) (UniProt P22303); test: Acetylcholinesterase (AChE) small molecule antagonists: fluorescence cell-based qHTS assay (AID 1347398); conditions: SH-SY5Y cells; Potency: AChE activity; outcome: AChE activity; series mostly up to 115 µM; note: nearly all actives have a fitted effect of over 50% in size
How it was run: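 Endogenous acetylcholinesterase of SH-SY5Y neuroblastoma cells is measured in situ. After overnight attachment and 30 min compound exposure, cells receive acetylthiocholine and Thiolite Green; fluorescence is read after 40 min at room temperature.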

[4] = target: Acetylcholinesterase (Homo sapiens) (UniProt P22303); test: Acetylcholinesterase (AChE) small molecule antagonists: enzyme-based qHTS assay with human liver microsomes (AID 1347399); conditions: Potency: qHTS inhibition; outcome: qHTS inhibition; series mostly up to 115 µM; note: nearly all actives have a fitted effect of over 60% in size
How it was run: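 Recombinant human AChE (50 mU/mL in the enzyme mix) and human liver microsomes (0.25 mg/mL final) were preincubated with compound and NADPH (0.25 mg/mL final) for 30 min at 37 C. Acetylthiocholine/DTNB was then added; thiocholine was read colorimetrically after 10 min at room temperature.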
% is set by controls: 0 for no effect and ±100 for the full control effect.

CC1(C)CC(O)CC(C)(C)N1[O]
inactive: Potency [1] | Potency [2] | Potency [3]

CC(=O)c1cccc([N+](=O)[O-])c1
inactive: Potency [1] | Potency [2] | Potency [3]

CCCC(=O)OC(=O)CCC
inactive: Potency [1] | Potency [2] | Potency [3]

COc1cc(Cl)c(OC)cc1N
inactive: Potency [1] | Potency [2] | Potency [3]

CCCC=O
inactive: Potency [1] | Potency [2] | Potency [3]

CCc1cc(S(=O)(=O)O)c2cc(C(C)C)cccc1-2
inactive: Potency [1] | Potency [2] | Potency [3] | Potency [4]

Cc1ccc2c(Br)cc(Br)c(O)c2n1
inactive: Potency [1] | Potency [2] | Potency [3] | Potency [4]

CC(=N\O)/C(C)=N/O
inactive: Potency [1] | Potency [2] | Potency [3] | Potency [4]

Cc1cn[nH]c1
inactive: Potency [1] | Potency [2] | Potency [3] | Potency [4]

O=C(O)c1cc(N=Nc2ccc([N+](=O)[O-])cc2)ccc1O
inactive: Potency [1] | Potency [2] | Potency [3] | Potency [4]

O=CC1CC1
inactive: Potency [1] | Potency [2] | Potency [3]

CCc1c(Br)c(Br)c(Br)c(Br)c1Br
inactive: Potency [1] | Potency [2] | Potency [3] | Potency [4]

C1=COCCC1
inactive: Potency [1] | Potency [2] | Potency [3] | Potency [4]

C=CC/C=C/C/C=C/C/C=C/C
inactive: Potency [1] | Potency [2] | Potency [3]

COc1c(Br)cc(Br)c(C)c1Br
inactive: Potency [1] | Potency [2] | Potency [3] | Potency [4]

CCCCc1ccc2nc(NC(=O)OC)[nH]c2c1
inactive: Potency [1] | Potency [2] | Potency [3]

CC[C@H](NC(=O)c1cc(F)ccc1NS(=O)(=O)c1cccc2cccnc12)c1ccccc1
inactive: Potency [1] | Potency [2] | Potency [3] | Potency [4]

CC(C)(C)c1cc(CCC(=O)NN)cc(C(C)(C)C)c1O
inactive: Potency [1] | Potency [2] | Potency [3] | Potency [4]

CCNC(=O)C1CC(C)CCC1C(C)C (configuration not stated)
inactive: Potency [1] | Potency [2] | Potency [3] | Potency [4]

Cc1ccc(S(=O)(=O)C(I)I)cc1
inactive: Potency [1] | Potency [2] | Potency [3] | Potency [4]

C=C(C)CCO
inactive: Potency [1] | Potency [2] | Potency [3] | Potency [4]

Oc1ccc2c(c1)Cc1ccccc1-2
inactive: Potency [1] | Potency [2] | Potency [3] | Potency [4]

CCC/C=C/CO
inactive: Potency [1] | Potency [2] | Potency [3] | Potency [4]

CCCc1ccc(N)cc1
inactive: Potency [1] | Potency [2] | Potency [3] | Potency [4]

O=C(O)COCC(=O)O
inactive: Potency [1] | Potency [2] | Potency [3] | Potency [4]

O=CN1CCCCC1
inactive: Potency [1] | Potency [2] | Potency [3] | Potency [4]

C=C(C)C(=O)OCCOCCOC(=O)C(=C)C
inactive: Potency [1] | Potency [2] | Potency [3] | Potency [4]

CCCCCCCCCC(C)=O
inactive: Potency [1] | Potency [2] | Potency [3] | Potency [4]

NC(=O)c1ccc(N)cc1
inactive: Potency [1] | Potency [2] | Potency [3] | Potency [4]

CCOc1ccccc1N
inactive: Potency [1] | Potency [2] | Potency [3] | Potency [4]

C=CC(C)C#N (configuration not stated)
inactive: Potency [1] | Potency [2] | Potency [3] | Potency [4]

O=C(O)C1CCC1
inactive: Potency [1] | Potency [2] | Potency [3] | Potency [4]

CC/C=C\CCOC(=O)c1ccccc1
inactive: Potency [1] | Potency [2] | Potency [3] | Potency [4]

CCCCCCCCCC[N+](C)(C)[O-]
inactive: Potency [1] | Potency [2] | Potency [3] | Potency [4]

O=C(/C=C/c1ccc(O)c(O)c1)O[C@@H]1C[C@@](OC(=O)/C=C/c2ccc(O)c(O)c2)(C(=O)O)C[C@@H](O)[C@@H]1O
inactive: Potency [1] | Potency [2] | Potency [3] | Potency [4]

CC(=O)SCC(CC(=O)c1ccc(C)cc1)C(=O)O (configuration not stated)
inactive: Potency [1] | Potency [2] | Potency [3] | Potency [4]

CCCSS/C(CCO)=C(\C)N(C=O)Cc1cnc(C)nc1N
inactive: Potency [1] | Potency [2] | Potency [3] | Potency [4]

CCO[Si](OCC)(OCC)OCC
inactive: Potency [1] | Potency [2] | Potency [3] | Potency [4]

OCCCC1CCCCC1
inactive: Potency [1] | Potency [2] | Potency [3] | Potency [4]

O=[N+]([O-])c1ccc(F)c(Cl)c1
inactive: Potency [1] | Potency [2] | Potency [3] | Potency [4]

CCCCCCCCCCCCCCN(C)C
inactive: activity, negative = inhibition [1] 0.601% [at 23.6 µM] | activity change, negative = inhibition [2] 0.242% [at 23.6 µM] | activity change, negative = inhibition [3] 2.04% [at 23.8 µM] | activity change, negative = inhibition [4] 0.379% [at 23.6 µM]

Cc1ccc(Cl)cc1Cl
inactive: Potency [1] | Potency [2] | Potency [3] | Potency [4]

CC(C)SCc1ccco1
inactive: Potency [1] | Potency [2] | Potency [3] | Potency [4]

Cc1nc([N+](=O)[O-])cn1-c1ccc([N+](=O)[O-])cc1
inactive: Potency [1] | Potency [2] | Potency [3] | Potency [4]

Cc1nc(-c2ccc(Cl)cc2)oc1COC(C)(C)C(=O)O
inactive: Potency [1] | Potency [2] | Potency [3] | Potency [4]
